# Experimental data: the supplement of paper PMC8728848
# Many of the other results were omitted from the sample, so the strongest signals are more common in it than they were.
# B1: GS7807G-bfa-506-18-506 (Bacteroides fragilis) (protein)
# chain: ASCDKFDEINTDPDATTKVTSSLLATGLLLDITSSSASKSFIYDELLAKQMAWGESMEDYQYNVFGRSGFGGYTTLINAQKMVESVSDDNVNAYDGLAHFIKAYKIFYMSMEMGDLPYEEALQGELGLVRPKYNTQKEVMNFILSDLETAYELFSTAKDFDGDPILGGSISKWKKATTAFQLKVLMHLSKKESDADLKVKERFARIVASGSLMESNEDNLQMKYADKANTVYPFHNTNTKHAGYAMLSTMLIDKFKATGDIRMFYYAKPAKAKLNEGVTADSWDAYIGTDPSLPFEQIEKAYATEQYSGFNARYTDYPSGEPVVRLGYAEQNFILAEAAVRGWISGDASAYYKKAIRAHMEFIASNTPDEEVYHHGHPITEEAIAAFLETPAIQLSGEKEEDIEKILTQRYLASFMQHPYDVYYDYRRTGYPVLPINPATNRNTMNDRLPMRWMYPKSESDYNLEHQNEALERQFGGVDDVNKLMWILQ
# Legend:
# Assay in all cases: glycan array binding signal (z-score within array); higher = stronger binding
# Settings in all cases: glycan notation: IUPAC condensed, linker removed
# [1] = target: Gal(b1-4)GlcNAc(b1-3)Gal(b1-4)GlcNAc(b1-3)Gal(b1-4)GlcNAc(b1-2)[Gal(b1-4)GlcNAc(b1-3)Gal(b1-4)GlcNAc(b1-3)Gal(b1-4)GlcNAc(b1-6)]Man(a1-6)[Gal(b1-4)GlcNAc(b1-3)Gal(b1-4)GlcNAc(b1-3)Gal(b1-4)GlcNAc(b1-2)Man(a1-3)]Man(b1-4)GlcNAc(b1-4)[Fuc(a1-6)]GlcNAc
# Summary of the method: (§1)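 Arrays were curated from the Consortium for Functional Glycomics database, 3228 in total, and kept only where the protein sequence was available. Binding is expressed as a within-array Z-score. This score was averaged across arrays of the same protein sequence at different concentrations or buffers and across linkers, and negative values can be read as non-binding.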
# [2] = target: Gal(b1-4)GlcNAc(b1-3)Gal(b1-4)GlcNAc(b1-3)Gal(b1-4)GlcNAc(b1-3)Gal(b1-4)GlcNAc(b1-3)Gal(b1-4)GlcNAc(b1-2)[Gal(b1-4)GlcNAc(b1-3)Gal(b1-4)GlcNAc(b1-3)Gal(b1-4)GlcNAc(b1-3)Gal(b1-4)GlcNAc(b1-3)Gal(b1-4)GlcNAc(b1-6)]Man(a1-6)[Gal(b1-4)GlcNAc(b1-3)Gal(b1-4)GlcNAc(b1-3)Gal(b1-4)GlcNAc(b1-3)Gal(b1-4)GlcNAc(b1-3)Gal(b1-4)GlcNAc(b1-2)Man(a1-3)]Man(b1-4)GlcNAc(b1-4)[Fuc(a1-6)]GlcNAc
# Summary of the method: as §1
# [3] = target: Gal(b1-4)GlcNAc(b1-3)GalNAc
# Summary of the method: as §1
# [4] = target: Gal(b1-4)GlcNAc(b1-6)[Gal(b1-4)GlcNAc(b1-3)]GalNAc
# Summary of the method: as §1
# Gal3S4S(b1-4)GlcNAc = target: Gal3S4S(b1-4)GlcNAc
# Summary of the method: as §1
# Gal4S(b1-4)GlcNAc = target: Gal4S(b1-4)GlcNAc
# Summary of the method: as §1
# GalNAc(a1-3)GalNAc = target: GalNAc(a1-3)GalNAc
# Summary of the method: as §1
# [5] = target: GalNAc(b1-3)Gal(a1-4)Gal(b1-4)GlcNAc(b1-3)Gal(b1-4)Glc
# Summary of the method: as §1
# GalNAc(b1-3)GalNAc = target: GalNAc(b1-3)GalNAc
# Summary of the method: as §1
# GalNAc(b1-3)GlcNAc = target: GalNAc(b1-3)GlcNAc
# Summary of the method: as §1
# GalNAc3S(b1-4)GlcNAc3S = target: GalNAc3S(b1-4)GlcNAc3S
# Summary of the method: as §1
# [6] = target: GlcNAc(a1-6)Gal(b1-4)GlcNAc
# Summary of the method: as §1
# [7] = target: GlcNAc(b1-3)Gal(b1-4)GlcNAc(b1-2)[GlcNAc(b1-3)Gal(b1-4)GlcNAc(b1-6)]Man(a1-6)[GlcNAc(b1-3)Gal(b1-4)GlcNAc(b1-2)Man(a1-3)]Man(b1-4)GlcNAc(b1-4)GlcNAc
# Summary of the method: as §1
# [8] = target: GlcNAc(b1-3)Gal(b1-4)GlcNAc(b1-3)Gal(b1-4)GlcNAc(b1-3)Gal(b1-4)GlcNAc(b1-2)Man(a1-3)[GlcNAc(b1-3)Gal(b1-4)GlcNAc(b1-3)Gal(b1-4)GlcNAc(b1-3)Gal(b1-4)GlcNAc(b1-2)Man(a1-6)]Man(b1-4)GlcNAc(b1-4)GlcNAc
# Summary of the method: as §1
# [9] = target: GlcNAc(b1-3)[GlcNAc(b1-6)]GalNAc
# Summary of the method: as §1
# Kdn(a2-3)Gal(b1-3)GalNAc = target: Kdn(a2-3)Gal(b1-3)GalNAc
# Summary of the method: as §1
# Kdn(a2-3)Gal(b1-4)Glc = target: Kdn(a2-3)Gal(b1-4)Glc
# Summary of the method: as §1
# [10] = target: Man(a1-3)[Man(a1-6)]Man(a1-6)[Man(a1-3)]Man(b1-4)GlcNAc(b1-4)GlcNAc
# Summary of the method: as §1
# [11] = target: Neu5Ac(a2-3)Gal(b1-3)GalNAc(b1-3)Gal(a1-4)Gal(b1-4)Glc
# Summary of the method: as §1
# [12] = target: Neu5Ac(a2-3)Gal(b1-3)GlcNAc
# Summary of the method: as §1
# [13] = target: Neu5Ac(a2-3)Gal(b1-3)GlcNAc(b1-2)Man
# Summary of the method: as §1
# [14] = target: Neu5Ac(a2-3)Gal(b1-3)GlcNAc(b1-2)Man(a1-3)[GlcNAc(b1-4)][Neu5Ac(a2-3)Gal(b1-3)GlcNAc(b1-2)Man(a1-6)]Man(b1-4)GlcNAc(b1-4)GlcNAc
# Summary of the method: as §1
# [15] = target: Neu5Ac(a2-3)Gal(b1-4)GlcNAc(b1-2)Man(a1-3)[Neu5Ac(a2-3)Gal(b1-4)GlcNAc(b1-2)Man(a1-6)]Man(b1-4)GlcNAc(b1-4)[Fuc(a1-6)]GlcNAc
# Summary of the method: as §1
# [16] = target: Neu5Ac(a2-6)Gal(b1-4)GlcNAc(b1-2)Man(a1-3)[Neu5Ac(a2-6)Gal(b1-4)GlcNAc(b1-2)Man(a1-6)]Man(b1-4)GlcNAc(b1-4)[Fuc(a1-6)]GlcNAc
# Summary of the method: as §1
# [17] = target: Neu5Ac(a2-6)Gal(b1-4)GlcNAc(b1-2)[Neu5Ac(a2-6)Gal(b1-4)GlcNAc(b1-4)]Man(a1-3)[GlcNAc(b1-4)][Neu5Ac(a2-6)Gal(b1-4)GlcNAc(b1-4)Man(a1-6)]Man(b1-4)GlcNAc(b1-4)GlcNAc
# Summary of the method: as §1
# [18] = target: Neu5Ac(a2-6)Gal(b1-4)GlcNAc(b1-3)Gal(b1-4)[Fuc(a1-3)]GlcNAc(b1-3)Gal(b1-4)[Fuc(a1-3)]GlcNAc
# Summary of the method: as §1
# [19] = target: Neu5Ac(a2-6)Gal(b1-4)GlcNAc(b1-3)GalNAc
# Summary of the method: as §1
# [20] = target: Neu5Ac(a2-8)Neu5Ac(a2-3)Gal(b1-3)GalNAc(b1-4)[Neu5Ac(a2-8)Neu5Ac(a2-3)]Gal(b1-4)Glc
# Summary of the method: as §1
# [21] = target: Neu5Gc(a2-8)Neu5Gc(a2-3)Gal(b1-4)GlcNAc
# Summary of the method: as §1
binder,measurement,setting,value
B1,glycan array binding signal (z-score),[1],2.78
same,glycan array binding signal (z-score),[2],4.67
same,glycan array binding signal (z-score),[3],-0.443
same,glycan array binding signal (z-score),[4],1.86
same,glycan array binding signal (z-score),Gal3S4S(b1-4)GlcNAc,-0.454
same,glycan array binding signal (z-score),Gal4S(b1-4)GlcNAc,-0.273
same,glycan array binding signal (z-score),GalNAc(a1-3)GalNAc,-0.209
same,glycan array binding signal (z-score),[5],-0.567
same,glycan array binding signal (z-score),GalNAc(b1-3)GalNAc,-0.744
same,glycan array binding signal (z-score),GalNAc(b1-3)GlcNAc,0.616
same,glycan array binding signal (z-score),GalNAc3S(b1-4)GlcNAc3S,-0.726
same,glycan array binding signal (z-score),[6],-0.271
same,glycan array binding signal (z-score),[7],0.698
same,glycan array binding signal (z-score),[8],0.543
same,glycan array binding signal (z-score),[9],-0.871
same,glycan array binding signal (z-score),Kdn(a2-3)Gal(b1-3)GalNAc,-0.399
same,glycan array binding signal (z-score),Kdn(a2-3)Gal(b1-4)Glc,-0.306
same,glycan array binding signal (z-score),[10],3.61
same,glycan array binding signal (z-score),[11],-0.786
same,glycan array binding signal (z-score),[12],-0.636
same,glycan array binding signal (z-score),[13],2.81
same,glycan array binding signal (z-score),[14],-0.528
same,glycan array binding signal (z-score),[15],-0.269
same,glycan array binding signal (z-score),[16],4.41
same,glycan array binding signal (z-score),[17],-0.864
same,glycan array binding signal (z-score),[18],-0.153
same,glycan array binding signal (z-score),[19],2.85
same,glycan array binding signal (z-score),[20],0.197
same,glycan array binding signal (z-score),[21],-0.712
